High-throughput results deposited in PubChem BioAssay by National Center for Advancing Translational Sciences (NCATS).
Hits are enriched below; roughly 2.8% of the tested compounds scored in any of these assays.
IP6K1 inh: blocks human inositol hexakisphosphate kinase 1; IP6K1 kinase, ADP-Glo luminescence, 2 h; active compounds read low; activity change, % (series mostly up to about 58 µM); 0.81% of 140,000 active; AID 1645851; in the data active means activity change below about -25%; further: on the % scale 0 is the no-effect control and ±100 the full control effect
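ADP-Glo luminescence measures ADP made by human IP6K1 during a 2 h RT reaction with ATP/IP6 (mix at 1.3 mM/130 uM); top library doses 57.5 and 19.1 uM final.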
KDM5B inhibitor: blocks human KDM5B histone demethylase activity; KDM5B demethylase, FDH-coupled NADH fluorescence (FDH is formaldehyde dehydrogenase); Q9UGL1; AID 1347165; 2.6% of 220,000 active; Potency, µM (highest dose often 57.7 µM), most hits filed as inhibitors; active means well fitted inhibition curve with a large enough effect; inconclusive means small, poorly fitted or top-dose-only effect; inactive means no such curve, though single readings can be large or run the other way; further: potency means the concentration at half of the fitted maximal effect; 0% is about no effect; nearly all actives have a fitted effect of over 70% in size
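Here, H3K4me3 peptide (12.5 µM in substrate mix) is demethylated by KDM5BΔAP, 200 nM final, after 10 min compound exposure. Formaldehyde product is coupled through FDH (0.25 U/mL in mix) to NADH fluorescence; 30-min ΔRFU feeds dose-response curves.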
* marks the source's active call; other numbers are inactive results; i = inactive; ? = inconclusive; nt = not tested or not shown.

SMILES	IP6K1 inh	KDM5B inhibitor
COC(=O)C1=C(C)N=C2SC=C(CC(=O)N(C)Cc3ccco3)N2C1c1cccc(Cl)c1 (stereo unspecified)	-1.8	i
CC(C)CCn1c(N2CCN(CC(N)=O)CC2)nc2c1c(=O)[nH]c(=O)n2C	nt	i
O=C(C1CCCN1C(=O)c1ccccc1Cl)N1CCC(N2Cc3ccccc3C2=O)CC1 (stereo unspecified)	-11.0	nt
O=C(N[C@H]1CO[C@H]2[C@@H]1OC[C@@H]2Nc1nccc(-c2cccc(F)c2)n1)C1CC1	0.9	?
CNC(=O)[C@@H]1CN(C(=O)c2cc3ccccc3[nH]2)C[C@H]1COC	3.9	i
COc1ccc(-c2ccc(C(=O)NCc3cccc(C(F)(F)F)c3)c(Cl)c2)nn1	0.0	nt
CC(C)c1cc(C(=O)Nc2ccc(Cl)c(C(F)(F)F)c2)nn1C1CCS(=O)(=O)C1 (stereo unspecified)	nt	i
Cn1c(=O)c2cc(C(=O)Nc3ccc(Cl)c4ncccc34)cnc2n(C)c1=O	nt	i
CCc1ccc(CNC(=O)c2cc3ccccn3n2)cc1	3.0	?
COc1ccc2nc3n(c2c1)[C@@H](CNC(=O)c1ccccc1)COC3	-12.9	?
COc1ccccc1CNC(=O)[C@H]1CCC[C@H]1NC(=O)c1ccncc1	16.8	i
COc1ccc(C(=O)N2CCCC3(C2)Nc2cccnc2NC3=NCc2ccccc2)cc1 (stereo unspecified)	0.0	28.2µM*
Cc1ccc(-c2cc(N3CCCN(C(=O)Cc4ccccc4)CC3)n[nH]2)cc1C	-0.7	?
CN1CCN(c2ccc(-c3cn(C)c(=O)n4cc(CNc5ccccc5)nc34)cn2)CC1	-7.8	28.2µM*
CCCc1ccc(S(=O)(=O)NC2CCN(c3ccc(=O)n(CC4CC4)n3)CC2)cc1	5.7	28.2µM*
Cc1ccccc1-c1ncc2c(n1)OCCN(c1ccccc1)C2=O	-18.2	i
CCCCCC(=O)Nc1nc2c(s1)C[C@@H]1[C@](C)(CO)[C@H](O)CC[C@@]1(C)[C@@H]2CC(=O)N[C@H](C)c1ccccc1	-1.7	i
Nc1nc(CC(=O)N[C@H](c2ccccn2)C2CC(O)C2)cc(=O)[nH]1 (stereo partly specified)	9.3	i
CSc1cccc(NC(=O)c2ccc(F)cc2F)c1	nt	i
Cc1ccc(C2Cn3nnc(-c4noc(-c5ccc(N(C)C)cc5)n4)c3CO2)cc1 (stereo unspecified)	8.3	?
Cc1cc(C)cc(-c2ccc(CN3CCCC3C(=O)NCc3cccnc3)cc2)c1 (stereo unspecified)	12.1	nt
NC(=O)c1cc(-c2cc(NCc3cccnc3)nc3[nH]ccc23)ccc1F	-2.9	25.1µM*
CN(C)CCNC(=O)c1cccnc1N1CC2CC(C1)[C@H]1CCCC(=O)N1C2 (stereo partly specified)	6.5	?
CC(C)c1ccc(/C=C/C(=O)Nc2c(F)c(F)c(F)c(F)c2F)cc1	nt	i
O=C(C1CCCN(C2CCN(c3ncccn3)CC2)C1)N1CCOCC1 (stereo unspecified)	-3.7	20µM*
SMILES	IP6K1 inh	KDM5B inhibitor
CCCCNC(=O)c1ccc2c(c1)n(Cc1cccc(OC)c1)c(=O)c1ccnn12	-3.9	35.5µM*
Fc1ccc(C2Cn3nnc(-c4nc(-c5cccc(F)c5)no4)c3CO2)cc1 (stereo unspecified)	-9.9	i
COc1ccc2[nH]c(C(=O)N3C[C@@H](C(N)=O)[C@H](c4n[nH]c(C)n4)C3)cc2c1	3.2	28.2µM*
CCC(=O)N1CCN(c2nc3c(s2)CC(C(=O)Nc2ccc(F)cc2F)CC3)CC1 (stereo unspecified)	39.8	i
O=[S+]([O-])(c1ccncc1)c1nnn2c1nc(NCc1ccc(F)cc1)c1ccccc12	4.8	i
Cc1nc2scc(CC(=O)NCC(C)C)n2c(=O)c1-c1cc(C)n(-c2ccc(F)cc2)n1	25.5	?
CN1Cc2ccc(NCc3ccccc3)nc2C(C)(C(=O)NCCOc2ccccc2)C1 (stereo unspecified)	2.1	31.6µM*
O=C1COc2ccc(-c3ccc(F)cc3)nc2CN1Cc1ccccc1F	-14.4	i
CCOC(=O)C1CCCN(C(=O)c2nc3sccn3c2-c2ccc(C(F)(F)F)cc2)C1 (stereo unspecified)	16.6	nt
CN(C)c1ccc(C(=O)NCC2CCN(c3cc(-c4ccc(F)cc4)[nH]n3)CC2)cc1	5.5	?
COCCn1ccc2c(C3=CCOCC3)nc(-c3ccc4cn[nH]c4c3)cc21	-10.0	39.8µM*
COCCNc1nc2c(S(=O)(=O)c3ccc(C)c(C)c3)nnn2c2ccccc12	10.1	79.4µM*
COc1ccc(S(=O)(=O)N2CC(=O)N(CC3CC3)C3(CCCCC3)C2)cc1	8.0	nt
CC(C)c1ccc(NC(=O)C2CCCN2S(=O)(=O)c2cccc3nsnc23)cc1 (stereo unspecified)	nt	i
Cn1ccc2c(C(=O)N[C@H](c3cccs3)C3CC(O)C3)cccc21 (stereo partly specified)	0.0	i
COCCNC(=O)N1CCc2c(sc3ncnc(N(C)C)c23)C1	4.8	?
O=C(O)c1ccnc(-c2ccnc(NCC(O)c3ccccc3Cl)n2)c1 (stereo unspecified)	0.0	?
CC(=O)NC(NC(C)=O)C(O)C(O)C(O)C(O)CO (stereo unspecified)	nt	i
C[S+](=O)([O-])c1ccc(-c2nc(C(=O)N3CCN(c4ncccn4)CC3)n3ccccc23)cc1	-4.1	?
COc1cc(F)ccc1-c1cc(C(=O)NCc2ccnc(N)c2)c2c(c1)ncn2C	-0.5	35.5µM*
O=C1CC2(CCN(Cc3ccc(F)cc3)CC2)Oc2ccccc21	14.5	28.2µM*
Cc1ccc(CNC(=O)N2CCc3c(nc4cc(-c5ccccc5Cl)[nH]n4c3=O)C2)cc1	22.6	?
Cc1ccc(-c2ccc3nnc(CNC(=O)c4ccc(N(C)C)cc4)n3n2)cc1C	-8.5	i
O=C(Nc1c(-c2ccccc2)nc2ccccn12)c1cccc(F)c1	nt	i
CCOC(=O)C1=C(C)N(C)C(=O)C1(c1cc(C)c(O)c(C)c1)C(F)(F)F (stereo unspecified)	nt	i
SMILES	IP6K1 inh	KDM5B inhibitor
Cn1ncc2c(C(=O)NCc3ccc(C(F)(F)F)cc3)cc(-c3ccccc3F)nc21	17.3	nt
COCC(=O)N1CCC(c2nn(-c3ccc(Cl)cc3)c(=O)[nH]2)CC1	-3.8	i
CCOc1ccc(NC(=O)c2cc3c(N4CCSCC4)nc(C)cn3n2)cc1	-0.7	3.98µM*
COc1ccc(CNC(=O)c2cn3ccnc(-c4ccccc4)c3n2)cc1OC	23.5	i
O=C(c1ccc2c(c1)OCO2)N1CCC(c2nnc3n2CCNC3)CC1	11.3	50.1µM*
O=C(COc1ccccc1)N[C@H]1CO[C@H]2[C@@H]1OC[C@@H]2Nc1nccc(-c2cccs2)n1	-4.7	28.2µM*
COc1ccccc1CNC(=O)CNC(=O)c1cccc(-c2ccc(C(F)(F)F)cc2)c1	-1.8	nt
CN1Cc2ccc(NCc3ccccc3)nc2C(C)(C(=O)Nc2ccccc2)C1 (stereo unspecified)	20.1	28.2µM*
CCOc1ccccc1NC(=O)c1cc2c(N3CCSCC3)nc(C)cn2n1	7.5	28.2µM*
COc1ccccc1CN1CCNc2cc(-c3ccnc(C)c3)ncc2C1	-4.1	i
COc1ccc(-c2noc([C@@H]3CCCN3C(=O)CCc3ccccc3)n2)cc1OC	-0.5	28.2µM*
CNc1ncncc1-c1nc(-c2ccccc2)no1	-5.7	28.2µM*
O=C(NCc1ccccn1)c1nc2sccn2c1-c1cccnc1	6.5	nt
